Rows were chosen to be rich in hits. Some 21% of all compounds tested hit in one or more screens of this group.
Gal4-VP16 FLuc – inhibits Gal4-VP16 luciferase reporter, ROR gamma counter-screen. Drosophila S2 Gal4-VP16 UAS-luciferase, luminescence, 20 h. Potency, µM (top dose mostly 53.6 µM), without a hit: at the highest dose activity, negative = inhibition, most hits filed as inhibitors. 310,000 compounds, 3.5% hits. AID 2546;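 note: Gal4-VP16 expression switched on by copper sulfate through the metallothionein promoter; potency is the fitted concentration of half-maximal effect; nearly all actives have a fitted effect of over 50% in size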
RORgamma inh – inhibitors of mouse ROR gamma transcriptional activity. Drosophila S2 Gal4-RORgamma UAS-luciferase reporter, 20 h. Potency, µM (doses to about 53.6 µM), inactives show at the top dose activity change, negative = inhibition, hits mostly inhibitors. 310,000 compounds, 5.4% hits; note: potency is the fitted concentration of half-maximal effect; nearly all actives have a fitted effect of over 60% in size
Target sequence (P51450 whole entry, looked up, the tested form may be a part): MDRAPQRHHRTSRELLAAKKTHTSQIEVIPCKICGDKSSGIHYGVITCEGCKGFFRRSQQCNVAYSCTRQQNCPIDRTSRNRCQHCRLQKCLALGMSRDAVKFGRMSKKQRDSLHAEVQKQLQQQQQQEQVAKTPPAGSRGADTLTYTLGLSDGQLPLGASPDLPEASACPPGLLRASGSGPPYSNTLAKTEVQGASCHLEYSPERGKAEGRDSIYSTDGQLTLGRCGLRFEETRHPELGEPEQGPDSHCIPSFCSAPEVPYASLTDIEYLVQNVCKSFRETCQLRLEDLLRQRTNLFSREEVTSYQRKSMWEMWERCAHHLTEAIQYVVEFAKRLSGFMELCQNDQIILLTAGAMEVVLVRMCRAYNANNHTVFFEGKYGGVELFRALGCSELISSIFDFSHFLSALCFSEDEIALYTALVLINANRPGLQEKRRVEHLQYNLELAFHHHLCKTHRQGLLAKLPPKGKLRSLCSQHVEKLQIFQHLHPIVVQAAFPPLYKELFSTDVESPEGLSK
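Stable Schneider cell line, Gal4 DNA-binding domain fused to ROR gamma, UAS-luciferase. Cmpd 1 hr RT → CuSO4 700 uM final → 20 hr RT → luciferase reagent 10 min → luminescence.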
TDP1 cell noCPT – qHTS for Inhibitors of human tyrosyl-DNA phosphodiesterase 1 (TDP1): qHTS in cells in absence of CPT. 420,000 compounds, 15% hits. DT40 Tdp1-/- hTDP1 cells, no CPT, ATP luminescence, 48 h. Potency, µM (titrated, usually from 46.2 µM), without a hit: top-dose activity change, negative = growth inhibition, hits mostly inhibitors. AID 686978, 2013; note: potency is the fitted concentration of half-maximal effect; nearly all actives have a fitted effect of over 55% in size
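Compound effects on proliferation are scored in DT40 Tdp1-/-;hTDP1 cells in the absence of CPT. ATP levels (CellTiter-Glo luminescence) are recorded after a ≥48 hr, 37 °C incubation.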
IL-1B inflam inh – inflammasome signaling inhibition, IL-1 beta readout; THP-1 LPS/ATP IL-1B secretion, AlphaLISA, 16 h; active compounds read low; activity change, % at 57.5 µM; 360,000 compounds, 4.7% hits; AID 743279; in the data active = activity change below about -50%; inconclusive = mostly about -30% to -49%
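Secreted IL-1B measured by AlphaLISA bead assay after 16 h compound exposure of THP-1 cells; compounds (final up to 57.5 uM) added 1 h before LPS (250 ng/mL) and ATP (1.25 mM) stimulation; lower signal means less secretion.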
ELG1 repair inh – blocks ELG1-dependent DNA repair in HEK293T cells. HEK293T ELG1-luciferase reporter, luminescence, 16 h; DNA damage induced by 5-fluorouridine. AID 504467. Potency, µM (doses to about 46.1 µM), for inactives: top-dose activity change, negative = inhibition, actives largely listed as inhibitors. 330,000 compounds, 2.3% hits; note: potency is the fitted concentration of half-maximal effect; nearly all actives have a fitted effect of over 55% in size
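Quantitative HTS, concentration-response format. 2,000 cells/well co-treated with 5-fluorouridine and compound, 16 hr in 5% CO2 at 37 °C; ONE-Glo luminescence read after 30 min.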
TDP1 cell CPT – DT40-hTDP1 cell growth loss with CPT; chicken DT40 Tdp1-/-;hTDP1 cells + 20 nM CPT, ATP luminescence, 48 h; Potency, µM (titrated, usually from 46.2 µM), for the others: at the highest dose activity change, negative = growth inhibition, usual class: inhibitors; 420,000 compounds, 12% hits; AID 686979; note: potency is the fitted concentration of half-maximal effect; nearly all actives have a fitted effect of over 55% in size
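Cell growth measured by CellTiter-Glo luminescence after a minimum 48 h, 37 C compound exposure with 20 nM CPT in Tdp1-knockout DT40 cells stably expressing hTDP1, seeded 400/well; qHTS titration format.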
* = called active by the depositor; ? = inconclusive; / = not tested or not shown; [ ] = dose if it differs, or a comment. Unless noted, calls come from the whole dose curve; as a rule, active = well fitted curve in the direction sought with a large enough effect; inconclusive = small, poorly fitted or top-dose-only effect, or another doubt; inactive = no such curve, though single readings can be large; an effect the other way counts as inactive or inconclusive. % is set by controls: 0 for no effect and ±100 for the full control effect.

SMILES | Gal4-VP16 FLuc | RORgamma inh | TDP1 cell noCPT | IL-1B inflam inh | ELG1 repair inh | TDP1 cell CPT
CCS(=O)(=O)NCc1ccc2c(c1)cc(C)n2C | -4% | -4% | 1% | -19 | ? | 13%
COc1ccc(CC(=O)N(Cc2ccccc2)c2cccc(C)c2)cc1OC | 15% | -19% | 15µM* | ? | 6% | ?
CC(=O)Nc1ccc(C2=NNC(=NCC3CCCO3)SC2)cc1 (stereo unspecified) | -3% | ? | ? | 5 | ? | ?
Cc1noc(C)c1CSCC(=O)Nc1nc2c(F)cc(F)cc2s1 | / | / | 23µM* | -2 | -1% | ?
CCOC(=O)c1ccc(NC(=O)c2nc[nH]c2C(=O)N(C)CCO)cc1 | / | / | 9% | -28 | / | 0%
O=P(CCCCCCCCCP(=O)(c1ccccc1)c1ccccc1)(c1ccccc1)c1ccccc1 | ? | ? | 8.2µM* | -104* | 0% | 7.3µM*
CC(C)CN(CC(C)C)C(=O)COc1ccccc1C(N)=O | 11% | 1% | 12µM* | 0 | -3% | ?
CN(Cc1ccccc1F)c1nc(-c2cccs2)nc2ccccc12 | -2% | 16% | ? | -12 | -12% | ?
CCOc1cc(/C=N\NC(=O)c2ccc(C)nc2)ccc1OC(=O)c1ccc(F)cc1 | -3% | -19% | ? | 2 | 4% | -27%
CC(NC(=O)c1ccccc1)c1nnc(SCC(=O)NC2CCCC2)n1C (stereo unspecified) | 7% | 8% | 18% | -3 | 22% | 0%
Cc1[nH]c(=S)c(C#N)c(C)c1Cc1ccc(Cl)cc1Cl | 20µM* | 3.2µM* | -29% | 0 | ? | -22%
Cc1ccc2nc(-c3cccc(Br)c3)c(Cc3cccc(Cl)c3)n2c1 | / | / | 18µM* | -2 | / | ?
O=C(Nc1nnc(C2=COCCO2)o1)C1CCCCC1 | 1% | 20% | -1% | 12 | 3% | 3%
CC(C)NC(=S)N/N=C/c1ccc2c(c1)OCCO2 | ? | 2.2µM* | -13% | -10 | ? | -15%
O=C(NN(c1ccccc1)c1ccccc1)c1ccc([N+](=O)[O-])o1 | 7% | ? | ? | -93* | -21% | ?
COc1ccc(NC(=O)/C=C2\SC(=O)NC2=O)cc1 | 3% | -1% | 13% | -51* | 0% | 12%
CCOc1cc(C(=O)NC2CC(C)(C)NC(C)(C)C2)cc(OCC)c1OCC | -2% | -2% | 4% | -19 | ? | 7%
O=c1c(-c2cccs2)nc2cncnc2n1Cc1ccc(F)cc1 | -21% | -19% | 6% | / | / | 8%
CC(C)CC(NC(N)=O)C(=O)OCC(=O)Nc1ccc(OC(F)F)cc1 (stereo unspecified) | 5% | 18% | ? | -14 | 9% | 23µM*
CCOc1ccc(-c2ccc(SC)nn2)cc1 | ? | ? | 8.2µM* | ? | ? | -30%
CC(C)C(=O)Nc1ccc(C(=O)N/N=C/c2cc(Br)cc(Br)c2O)cc1 | ? | ? | 13µM* | 141 | ? | 7.3µM*
O=[N+]([O-])c1ccccc1C1Nc2cccc3cccc(c23)N1 | -1%[0.365 µM] | 1µM* | ? | -66* | 5% | 7.3µM*
Cc1cc(C(=O)COc2ccc(Br)cc2F)c(C)n1CC1CCCO1 (stereo unspecified) | / | / | ? | 41 | / | -22%
COc1ccc(C2c3c(oc4ccccc4c3=O)C(=O)N2Cc2ccncc2)cc1OC (stereo unspecified) | / | / | -13% | 38 | / | -4%
CCN(CC)c1c([N+](=O)[O-])c(=O)n(CC)c2ccccc12 | -1% | -31% | 21µM* | 0 | 0% | ?
SMILES | Gal4-VP16 FLuc | RORgamma inh | TDP1 cell noCPT | IL-1B inflam inh | ELG1 repair inh | TDP1 cell CPT
C=CCN1C(=O)C(Cc2ccc(F)cc2)S/C1=N/N=C/c1ccco1 (stereo unspecified) | -5% | -16% | 1% | 22 | 0% | 3%
CCOC(=O)c1c(C)[nH]c(C)c1S(=O)(=O)N1CCC(C(=O)N2CCN(c3ccccc3)CC2)CC1 | / | / | -25% | / | / | -18%
COc1ccc(N2CC(C(=O)NCc3n[nH]c(=O)c4ccccc34)CC2=O)cc1 (stereo unspecified) | / | / | -12% | 1 | -4% | -28%
CN(O)/C=C1\C(=O)Nc2ccccc21 | -1% | 10% | -31% | 18 | 0% | -9%
COCCNC(=O)c1sc2nc(-c3ccccc3)cn2c1C | -2% | 17% | -5% | 9 | ? | -2%
CN(Cc1ccco1)C(=O)c1cc(NC(=O)C2CCC2)c2c(c1)nc(-c1ccncc1)n2C | / | / | -18% | / | / | ?
Nc1c(C(=O)c2ccc(F)cc2)sc(Nc2ccccc2F)c1S(=O)(=O)c1ccc(Br)cc1 | / | / | 8.2µM* | / | / | 5.2µM*
Cc1c(Br)cnc2ccccc12 | / | / | 5% | / | / | 11%
Clc1ccc(CN2C3=NCCN3c3ccccc32)cc1 | -6% | ? | ? | ? | -23% | 13µM*
N=c1c2c(n(Cc3cccc(Cl)c3)c3c1CCC3)CCCC2 | -15% | ? | 1.8µM* | -79* | ? | 2.6µM*
Nc1sc(-c2ccccc2)cc1C(=O)N1CCNCC1 | / | / | -25% | ? | / | ?
Cc1ccc(C)c(NC(=O)Cn2ncc3c([nH]c4ccccc43)c2=O)c1 | / | / | -4% | / | / | 1%
COc1cccc(C2=NN(C(=O)c3ccc(C)o3)C(O)(C(F)(F)F)C2)c1 (stereo unspecified) | ? | -79% | 10µM* | ? | -25% | ?
COC(=O)c1ccc(N2CCN(C)CC2)c(NC(=O)c2ccc(Br)o2)c1 | -5% | -28% | ? | -2 | -11% | ?
COc1ccc(C(=O)c2cc([N+](=O)[O-])ccc2N2CCN(C)CC2)cc1 | -2% | 13% | 3.3µM* | 38 | ? | 2.6µM*
CC(C)(C)c1cc(C(=O)NCc2ccccc2)ccn1 | ? | ? | ? | 14 | -23% | 13µM*
CCc1nccn1C(=O)c1cnn2c(C(F)F)cc(-c3ccc(C)cc3)nc12 | -12% | 26% | 15µM* | / | ? | 21µM*
C[C@@H](CN1CCC[C@H]1CN1C(N)=NC[C@@H]1Cc1ccccc1)N1C[C@@H](Cc2ccccc2)N(CCc2ccc(Cl)c(Cl)c2)C1=N | / | / | ? | -66* | 14% | ?
Cc1ccc2c(C)c(C(=O)N(Cc3ccc(N(C)C)cc3)C3CCS(=O)(=O)C3)oc2c1 (stereo unspecified) | 2% | 33% | ? | -27 | 16µM* | ?
CCOc1cc(/C=N/NC(=O)c2cc(C)n(-c3ccc(F)cc3)c2C)ccc1O | -9% | -2% | 21µM* | 11 | ? | 16µM*
